# An excerpt weighted towards active compounds, which were near 2.4% of everything screened.
# Cruzain noTriton: blocks cruzain activity in detergent-free assay | 2.3% of 200,000 active | purified cruzain, Z-FR-AMC fluorescence, no detergent | AID 1476 | Potency, µM, actives largely listed as inhibitors; further: nearly all actives have a fitted effect of over 40% in size
# Target sequence (P25779 123-467 limits assumed): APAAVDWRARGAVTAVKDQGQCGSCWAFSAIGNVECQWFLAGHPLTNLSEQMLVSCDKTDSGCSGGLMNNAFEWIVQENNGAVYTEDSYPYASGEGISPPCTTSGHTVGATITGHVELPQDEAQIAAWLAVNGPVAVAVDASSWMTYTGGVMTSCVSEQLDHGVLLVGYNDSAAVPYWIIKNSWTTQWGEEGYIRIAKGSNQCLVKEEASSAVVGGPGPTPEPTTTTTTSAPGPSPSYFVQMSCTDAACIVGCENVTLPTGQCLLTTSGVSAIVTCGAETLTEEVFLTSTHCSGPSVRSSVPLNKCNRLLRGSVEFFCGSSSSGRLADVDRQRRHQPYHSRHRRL
#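 Detergent-free condition (0.00005% Triton X-100) in acetate buffer pH 5.5 with DTT. 1.5 nM enzyme and compound were pre-mixed 15 min, then 2 uM Z-FR-AMC substrate added; reaction progress from fluorescence change between first and third reads (60 s).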
# Cruzain inh Det: cruzain (T. cruzi) inhibition with detergent; P25779; purified cruzain, Z-FR-AMC fluorescence, 0.01% Triton; Potency, µM, actives largely listed as inhibitors; 0.43% of 200,000 active; further: nearly all actives have a fitted effect of over 40% in size
#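 In this qHTS format, compounds are incubated with 1.5 nM cruzain for 15 min at room temperature before 2 uM Z-FR-AMC is added. Release of AMC is followed at 360/450 nm, and progress is taken as the 60 s fluorescence difference.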
# Papain counter: counter-screen for cruzain inhibitors: papain inhibition. shares compounds with Cruzain inh Det. Potency, µM, actives largely listed as inhibitors. purified papain, Z-FR-AMC fluorescence cleavage. 41% of 410 active; further: nearly all actives have a fitted effect of over 35% in size
# Numbers stand for hits; . = inactive; ? = inconclusive; / = no result shown. The call rests on the fitted dose curve; in most records, active means well fitted curve in the direction sought with a large enough effect; inconclusive means small, poorly fitted or top-dose-only effect, or another doubt; inactive means no such curve, though single readings can be large; an effect the other way counts as inactive or inconclusive.
SMILES,Cruzain noTriton,Cruzain inh Det,Papain counter
Cc1c(C(=O)OCc2nc3scc(-c4ccccc4)c3c(=O)[nH]2)cccc1[N+](=O)[O-],?,.,/
COc1ccc2[nH]c(=O)c(NC(N)=S)nc2c1,1.3µM,2.2µM,.
CCOC(=O)c1c(C)[nH]c(C)c1S(=O)(=O)N1CCCC(C(=O)Nc2ccc(F)cc2F)C1 (configuration not stated),.,.,/
COc1ccc(OC)c(C(=O)COC(=O)CNC(=O)C2CCCCC2)c1,5.01µM,4.47µM,.
Cc1ccc(S(=O)(=O)Nc2cccc(-c3ccc(N4CCCCC4)nn3)c2)s1,?,.,/
Cc1nnc(N2CCCC(C(=O)NCCc3ccccc3)C2)c2nn(-c3ccccc3)c(C)c12 (configuration not stated),.,.,/
CCOc1ccc(S(=O)(=O)c2cc3cccc(OCC)c3oc2=O)cc1,.,.,/
CCNc1nc(C#N)nc(N2CCCCC2)n1,/,/,2.5µM
Cc1ccc(C(=O)N2CCN(c3ccc(Cl)cc3)CC2)cc1,.,.,/
CCCCNC(=O)Cn1c(SCc2ccccc2C)nc2ccncc21,/,/,.
COc1ccc(Oc2ncc3nc(C)c(=O)n(Cc4cccs4)c3n2)cc1,.,.,/
COc1ccc(C(=O)N2CCC(c3c[nH]c4ccccc34)(c3c[nH]c4ccccc34)CC2)cc1,.,.,/
Cc1ccc(N2CCN(S(=O)(=O)c3nnc(NC(=O)c4cccc(F)c4)s3)CC2)cc1,.,.,/
COc1cc(C(=O)COC(=O)CNC(=O)C2CCCCC2)cc(OC)c1OC,2.5µM,2.2µM,.
O=C1/C(=C/c2ccco2)CCc2ccccc21,2µM,2.2µM,28µM
COc1ccccc1C(=O)Nc1nnc2n1CCS2,.,.,/
Cc1ccc([N+](=O)[O-])cc1-c1ccc(/C=N\n2nnnc2N)o1,.,.,/
Cc1ccccc1Cn1c2ccccc2c2cnn(CC(=O)NCCc3ccccc3)c(=O)c21,.,.,/
COc1cc(OC)c(NC(=O)c2nnn(Cc3ccc(C)cc3)c2N)cc1Cl,.,.,/
O=C(CSc1nc2c([nH]c3ccccc32)c(=O)n1-c1ccc(Cl)cc1)N1CCOCC1,.,.,/
Cc1ccccc1NC(=O)C1CCN(C(=O)c2ccc(F)cc2)CC1,.,.,/
CCC(c1nnnn1Cc1cccs1)N1CCN(c2nc3ccccc3s2)CC1 (configuration not stated),?,.,/
CC(=O)n1cc(/C=C2/N=C(c3ccccc3)OC2=O)c2ccccc21,20µM,4.5µM,1.6µM
Cc1ccc(/C=C(\C#N)c2nn(-c3ccccc3)c(N)c2C#N)cc1,.,.,/
CCc1ccc(NC(=O)CC2C(=O)N(c3cccc(OC)c3)C(=O)N2C2CCCC2)cc1 (configuration not stated),.,.,/
SMILES,Cruzain noTriton,Cruzain inh Det,Papain counter
CCc1ccc(NC(=O)C2CCC(CNS(=O)(=O)c3ccc4c(c3)CC(C)N4C(C)=O)CC2)cc1 (configuration not stated),?,.,/
O=C(COc1cc(O)c2c(=O)cc(-c3ccccc3)oc2c1)c1ccccc1,?,.,/
Cc1ccc(C)c(Cn2nnc(C(=O)NCc3ccccc3)c2N)c1,.,.,/
COc1ccc(C(=O)c2cn(Cc3ccc(C)cc3)c3cc4c(cc3c2=O)OCO4)cc1,.,.,/
CCN1CCCC1Cn1c(-c2ccccc2)nc2c(N(CCOC)CCOC)nc(C)nc21 (configuration not stated),.,.,/
O=C(CSc1nnc(NC(=O)NC2CCCCC2)s1)Nc1ccccc1F,.,.,/
COc1ccc(N2CCN(C(=O)c3cc(-c4ccc(C)c(F)c4)on3)CC2)cc1,?,.,/
CC(C)Nc1nc(C#N)nc(NC(C)C)n1,15.8µM,11.2µM,5.01µM
Cn1c(=O)n(CC(=O)O)c(=O)c2c1nc1n2CCCN1c1ccc(Cl)cc1,.,.,/
Cc1cc(C)cc(NC(=O)CCCc2nc(-c3ccco3)no2)c1,.,.,/
COc1ccc(-c2nc(C#N)c(NCCCN3CCOCC3)o2)cc1,.,20µM,3.98µM
CC1CCCCN1S(=O)(=O)c1ccc(C(=O)Nc2sc3c(c2C(N)=O)CC(C)(C)NC3(C)C)cc1 (configuration not stated),.,.,/

# Source: PubChem (National Center for Advancing Translational Sciences (NCATS))
